Only a sample is shown.
aSyn 5UTR act: Activators via SNCA 5'UTR binding, MLPCN | activity score, % (tested at 7.5 µM), hits read low | 300,000 tested, 7.1% active | alpha-synuclein 5'UTR reporter, activators screen | AID 1814; in the data active means activity score below about -60%
Numbers stand for hits; 0 = inactive.

SMILES	aSyn 5UTR act
c1ccc(N2CCN(c3nc4ccccc4[nH]3)CC2)nc1	-136
O/N=C/c1cn(-c2ccccc2)nc1-c1ccc2c(c1)OCCO2	-72
Cc1ccc(-c2csc(NC(=O)CSc3nc(C)cs3)n2)cc1	-160
CC(=O)COc1ccc2c3c(c(=O)oc2c1C)CCCCC3	-120
CCn1c(-c2ccc(N(C)C)cc2)nc2ccccc21	-97
C=C(C)C1Cc2cc3ccc(=O)oc3cc2O1 (stereo unspecified)	-65.1
Cc1ccc(NC(=O)c2cccs2)cc1[N+](=O)[O-]	-94
O=C(Nc1ccc2cccnc2c1)c1ccc(Br)cc1	-65
Cc1cccn2cc(-c3ccccc3)nc12	-152.3
COc1ccc(/C=C/c2nc3ccccc3n2C)cc1	0
O=c1[nH]c2ccccc2nc1-c1ccccc1	-73
CC(C)n1c(/C=C/c2ccccc2)nc2ccccc21	-118
Cc1ccc(-c2nnc(CSc3nnc(C)s3)o2)cc1	-79
COCCOCCn1c(/C=C/c2ccccc2)nc2ccccc21	-97
Nc1ccn([C@@H]2O[C@H](CO)[C@@H](O)[C@@H]2O)c(=O)n1	0
COc1ccc(OC)c(NC(=O)NC2(C(F)(F)F)Oc3ccccc3O2)c1	-72.7
O=C(Nc1ccc(Br)cc1F)c1ccc2nsnc2c1	-106
CC(C)CCNC(=O)C(=O)Nc1ccc2c(c1)N(S(=O)(=O)c1cccs1)CCC2	-73
O=C(Nc1ccc2oc(-c3ccccc3Cl)nc2c1)c1ncn[nH]1	-153
COc1cc(/C=N/NC(=O)CC2(C)OCCCO2)ccc1OCc1ccc(Cl)cc1Cl	-69.8
Cc1ccc(N=Nc2c(C)[nH]n(-c3ccccc3)c2=O)c(C)c1	-78.2
O=C(CSc1ccc2ccccc2c1Br)Nc1cccc(S(=O)(=O)NC2=NCCCCC2)c1	0
CC1=CN2C(=N)/C(=C/c3ccc(Sc4ccc(C)cc4)o3)C(=O)N=C2S1	-78
CCCCC(=O)Nc1cnc(NC(=O)c2cccs2)cc1C	-127
O=C(Nc1ccc(Cl)cc1)c1cccs1	-146.4
SMILES	aSyn 5UTR act
Cc1cnc(NC(=O)CC(C)c2ccccc2)s1 (stereo unspecified)	-196
CCOC(=O)C1=C(c2ccccc2)OC(N)=C(C#N)C1C(C)C (stereo unspecified)	-103
C/C(=N\NC(=O)c1ccccc1Cl)c1ccccn1	0
O=C1C(Cl)=C(NCCN2CCCCC2)C(=O)c2ccccc21	0
CCOc1ccc(C2Sc3ccccc3NC3=C2C(=O)OC3)cc1 (stereo unspecified)	-78.1
O=C(N/N=C/c1cn(-c2cccs2)nc1-c1ccccc1)c1ccccc1Cl	-63
Fc1c(F)c(C(F)(F)F)c(F)c(F)c1N/N=C\c1cccs1	-73
CN(C)/C=N/c1sc2c(c1C#N)CCCC2	-80.1
Cn1c(NC(=O)/C=C/c2ccc(Cl)c(Cl)c2)cc(=O)n(C)c1=O	-181
COc1cc(-c2noc(C)c2C#Cc2ccsc2)cc(OC)c1OC	0
COc1ccc2nc(SCC(=O)Nc3ccc4c(c3)OCCO4)[nH]c2c1	-63
CCOC(=O)c1cc2c(s1)-c1c(C)cccc1OC2	-163.7
CSc1cccc(NCc2ccc([N+](=O)[O-])cc2)c1	-63
O=C(N/N=C/c1ccc(-c2ccccc2[N+](=O)[O-])o1)[C@H]1C[C@@H]1c1ccccc1	-79.4
O=C(Nc1ccc(Cl)cc1)C(Cl)C(=O)c1ccccc1 (stereo unspecified)	-79.2
CCOC(=O)c1nn(-c2ccc(C)c(C)c2)cc1O	-141
O=C(COc1ccccc1O)Nc1ccccc1Cl	-98.8
Oc1ccc(/C=N/n2cc(-c3ccccc3)[nH]c2=S)cc1	-92.0
COc1cccc2sc3ccc(NCc4ccc5c(c4)OCO5)cc3c(=O)c12	-63
COc1ccc(C2Nc3ccccc3C(=O)N2c2ccccc2)cc1CN1CCOCC1 (stereo unspecified)	-69.8
COc1ccc(-c2csc(NNC3=NCCCCC3)n2)cc1	-63
COc1ccc(-n2cc3ccc([N+](=O)[O-])cc3n2)cc1	-90.5
O=[N+]([O-])c1cnc(Nc2ccc(Cl)cn2)c([N+](=O)[O-])c1	-129
COc1cc(/C=C2\CCC/C(=C\c3ccc(O)c(OC)c3)C2=O)ccc1O	-394
Nc1ccc(SCc2nc3cccc4c3n2CCC4)cc1	-99.5
SMILES	aSyn 5UTR act
CCN(CCn1cccn1)C(=O)CCc1nnc(-c2ccccc2)o1	-73
CC1Oc2ccccc2N(CC(=O)NCc2ccccc2)C1=O (stereo unspecified)	-91
CCCCC(=O)Nc1cccc(-c2cn3ccsc3n2)c1	-78.3
Fc1cccc(NC(=S)NNc2ccccc2)c1	-139.9
COc1ccccc1C(=O)Nc1ccc2c3c(cccc13)CC2	-118
CCOc1cnc(-c2ccc(Cl)cc2)o1	-105.1
C/C(=N\OCc1cccc(C(=O)O)c1)c1ccc(Cl)cc1	0
Cc1[nH]n(-c2ccccc2)c(=O)c1N=Nc1cccc(Cl)c1	-202.1
CC(C)c1cc(C(=O)NC2CCCCC2)no1	-148

Screening data (PubChem BioAssay)
